Several values for one entry are separate records, joined by “and”; a condition that tells them apart may be missing. Equal values may be shown once. In all, about 5,500 compounds went through this assay and about 2,000 (36%) were called active. About 18% were inconclusive and are not listed. No stated cut-off is given here; in the data, active means normalized growth mostly below about 0.91 (no sharp cut-off); inconclusive means no clear call, values can overlap the other calls; inactive means mostly above about 0.92. Some of the results follow.
Assay: chemical genetic growth profiling, strain panel (AID 1159580);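 further: tested at 20 µM; growth read once vehicle control cultures reached saturation at 30 °C; 1 = growth at the plate median or of vehicle wells; lower values mean less growth of the strain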
Details: S. cerevisiae deletion strains, growth OD

Measured: normalized growth

CCOC(=O)[C@H](CCc1ccccc1)N[C@H]1CCc2ccccc2N(CC(=O)O)C1=O
inactive: locus YAL013W, strain DEP1, active compounds read low 0.989 | locus YAL021C, strain ccr4, active compounds read low 0.961 | locus YAL026C, strain drs2, active compounds read low 0.959 | locus YAL030W, strain snc1, active compounds read low 0.992 | locus YBL061C, strain skt5, active compounds read low 0.988 | locus YBR009C, strain hhf1, active compounds read low 0.973 | locus YBR021W, strain FUR4, active compounds read low 0.978 | locus YBR023C, strain chs3, active compounds read low 0.989 | locus YBR171W, strain sec66, active compounds read low 0.976 | locus YBR229C, strain ROT2, active compounds read low 0.986 | locus YBR231C, strain swc5, active compounds read low 0.96 | locus YBR279W, strain paf1, active compounds read low 0.987 | locus YCL011C, strain gbp2, active compounds read low 0.992 | locus YCL016C, strain dcc1, active compounds read low 0.981 | locus YCL029C, strain bik1, active compounds read low 0.966 | locus YCL061C, strain MRC1, active compounds read low 0.979 | locus YCL069W, strain vba3, active compounds read low 0.99 | locus YCR088W, strain abp1, active compounds read low 0.975 | locus YDL005C, strain med2, active compounds read low 0.972 | locus YDL035C, strain GPR1, active compounds read low 0.998 | locus YDL040C, strain nat1, active compounds read low 0.995 | locus YDL074C, strain BRE1, active compounds read low 0.998 | locus YDL101C, strain DUN1, active compounds read low 0.983 | locus YDL134C, strain PPH21, active compounds read low 0.998 | locus YDL185W, strain tfp1, active compounds read low 0.978 | locus YDL192W, strain arf1, active compounds read low 0.97 | locus YDR001C, strain nth1, active compounds read low 1.01 | locus YDR069C, strain doa4, active compounds read low 0.978 | locus YDR101C, strain arx1, active compounds read low 0.98 | locus YDR137W, strain rgp1, active compounds read low 0.992 | locus YDR150W, strain NUM1, active compounds read low 0.987 | locus YDR159W, strain sac3, active compounds read low 1.01 | locus YDR162C, strain NBP2, active compounds read low 0.987 | locus YDR195W, strain ref2 0.961 | locus YDR297W, strain sur2, active compounds read low 0.99 | locus YDR318W, strain mcm21, active compounds read low 0.977 | locus YDR334W, strain swr1, active compounds read low 0.988 | locus YDR335W, strain msn5, active compounds read low 0.983 | locus YDR388W, active compounds read low 0.976 | locus YDR392W, strain spt3, active compounds read low 0.963 | locus YDR502C, strain sam2, active compounds read low 0.985 | locus YEL003W, strain gim4, active compounds read low 0.992 | locus YEL037C, strain rad23, active compounds read low 0.982 | locus YEL061C, strain CIN8 (second series), active compounds read low 0.986 | locus YEL061C, strain CIN8, active compounds read low 0.989 | locus YER015W, strain faa2, active compounds read low 0.985 | locus YER016W, strain bim1, active compounds read low 0.979 | locus YER110C, active compounds read low 0.979 | locus YER111C, strain swi4, active compounds read low 1 | locus YER155C, strain BEM2 (second series), active compounds read low 0.902 | locus YER155C, strain BEM2, active compounds read low 0.984 | locus YER167W, strain BCK2, active compounds read low 0.984 | locus YFR010W, strain ubp6, active compounds read low 0.982 | locus YGL078C, strain dbp3, active compounds read low 0.977 | locus YGL086W, strain mad1, active compounds read low 0.988 | locus YGL167C, strain pmr1, active compounds read low 0.983 | locus YGL173C, strain kem1, active compounds read low 0.974 | locus YGL227W, strain vid30, active compounds read low 0.965 | locus YGL240W, strain doc1, active compounds read low 0.949 | locus YGL248W, strain PDE1, active compounds read low 0.983 | locus YGL253W, strain hxk2, active compounds read low 0.999 | locus YGR078C, strain PAC10, active compounds read low 1.01 | locus YGR135W, strain pre9, active compounds read low 0.985 | locus YGR229C, strain SMI1, active compounds read low 0.994 | locus YGR252W, strain gcn5, active compounds read low 1.04 | locus YHR013C, strain ard1, active compounds read low 0.977 | locus YHR027C, strain rpn1, active compounds read low 0.992 | locus YHR030C, strain SLT2, active compounds read low 0.981 and 0.964 | locus YHR079C, strain IRE1 (second series), active compounds read low 0.969 | locus YHR079C, strain IRE1, active compounds read low 0.964 | locus YHR094C, strain hxt1, active compounds read low 0.976 | locus YHR129C, strain ARP1, active compounds read low 0.988 | locus YHR142W, strain chs7, active compounds read low 0.986 | locus YHR200W, strain rpn10, active compounds read low 0.979 | locus YIL066C, strain RNR3, active compounds read low 0.985 | locus YIL073C, strain SPO22, active compounds read low 1.01 | locus YIL125W, strain kgd1, active compounds read low 0.978 | locus YIR030C, strain dcg1, active compounds read low 0.968 | locus YJL092W, strain hpr5, active compounds read low 0.988 | locus YJL095W, strain BCK1 (second series), active compounds read low 0.979 | locus YJL095W, strain BCK1, active compounds read low 0.99 and 0.984 | locus YJL115W, strain asf1, active compounds read low 0.969 | locus YJL129C, strain trk1, active compounds read low 0.973 | locus YJL134W, strain LCB3, active compounds read low 0.979 | locus YJL154C, strain vps35, active compounds read low 0.992 | locus YJL164C, strain tpk1, active compounds read low 0.97 | locus YJL166W, strain qcr8, active compounds read low 0.964 | locus YJL168C, strain set2, active compounds read low 0.973 | locus YJL187C, strain SWE1 (second series), active compounds read low 0.986 | locus YJR043C, strain POL32, active compounds read low 0.984 | locus YJR066W, strain TOR1, active compounds read low 0.942

— PubChem BioAssay AID1159580 (chemical genetic matrix, 2015)
